Tb PYK inh: blocks Trypanosoma brucei pyruvate kinase; TbPYK enzyme, Kinase-Glo Plus ATP luminescence, 45 min; Potency, µM (highest dose often 76.8 µM), without a hit: top-dose activity, negative = inhibition, hits mostly inhibitors; 410,000 compounds, 0.12% hits; AID 624173; active = well fitted curve in the direction sought with a large enough effect; inconclusive = small, poorly fitted or top-dose-only effect, or another doubt; inactive = no such curve, though single readings can be large; an effect the other way counts as inactive or inconclusive; note: potency is the fitted concentration of half-maximal effect; % is set by controls: 0 for no effect and ±100 for the full control effect; nearly all actives have a fitted effect of over 50% in size
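Readout: single end-point luminescence (Kinase-Glo Plus, 10 min). Reaction conditions were TbPYK/substrate plus 130 uM ADP, 45 min at RT, pH 7.2 TEA buffer. No-enzyme wells served as controls, and data were normalized before concentration-response fitting.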
RE007 growth inh: less growth of the S. pombe RE007 Vpr strain. AID 651644. 360,000 compounds, 0.21% hits. S. pombe RE007 Vpr strain, BacTiter-Glo ATP luminescence, 24 h. Potency, µM (doses to about 92.2 µM), for inactives: at the top dose activity change, negative = less growth, hits mostly inhibitors; active = well fitted falling curve with a large enough effect; inconclusive = small, poorly fitted or top-dose-only effect; inactive = no such curve, though single readings can be large or run the other way; note: potency is the fitted concentration of half-maximal effect; % is set by controls: 0 for no effect and ±100 for the full control effect; nearly all actives have a fitted effect of over 50% in size
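Fission yeast strain RE007, carrying one chromosomally integrated HIV-1 vpr copy, was seeded at OD 0.01 in PMG+AL medium with 23 nL pinned compound. After 24 h at 30 °C and 99% humidity, viability was read by BacTiter-Glo luminescence.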
NS1 inh: blocks influenza NS1 protein function | Potency, µM (highest dose often 46.1 µM), without a hit: at the top dose activity, positive = more growth | 270,000 compounds, 0.4% hits | AID 2326; note: potency is the fitted concentration of half-maximal effect; actives are rising curves; nearly all actives have a fitted effect of over 50% in size
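Recovery from NS1-induced slow growth read by OD600 in budding yeast switched to galactose assay medium (pH 6.0, -URA) at 1:100 dilution. Compound 23 nl per well; the matching strain lacking NS1 serves as control.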
SARS PLP yeast: blocks SARS-CoV papain-like protease in a yeast assay; S. cerevisiae expressing SARS-CoV PLpro, growth rescue; AID 485353; Potency, µM (doses to about 32.9 µM), without a hit: at the highest dose activity, positive = growth rescue, actives largely listed as activators; 330,000 compounds, 0.19% hits; note: potency is the fitted concentration of half-maximal effect; 0% is about no effect; nearly all actives have a fitted effect of over 55% in size
LmPK inhibitor: blocks Leishmania mexicana pyruvate kinase activity; Q27686; purified LmPK, Kinase-Glo ATP luminescence, 1 h; Potency, µM (doses to about 57.5 µM), for the others: at the top dose activity change, negative = inhibition, actives largely listed as inhibitors; 290,000 compounds, 0.37% hits; AID 1721; active = well fitted curve in the direction sought with a large enough effect; inconclusive = small, poorly fitted or top-dose-only effect, or another doubt; inactive = no such curve, though single readings can be large; an effect the other way counts as inactive or inconclusive; note: potency is the fitted concentration of half-maximal effect; % is set by controls: 0 for no effect and ±100 for the full control effect
Target sequence (Q27686 whole entry, looked up): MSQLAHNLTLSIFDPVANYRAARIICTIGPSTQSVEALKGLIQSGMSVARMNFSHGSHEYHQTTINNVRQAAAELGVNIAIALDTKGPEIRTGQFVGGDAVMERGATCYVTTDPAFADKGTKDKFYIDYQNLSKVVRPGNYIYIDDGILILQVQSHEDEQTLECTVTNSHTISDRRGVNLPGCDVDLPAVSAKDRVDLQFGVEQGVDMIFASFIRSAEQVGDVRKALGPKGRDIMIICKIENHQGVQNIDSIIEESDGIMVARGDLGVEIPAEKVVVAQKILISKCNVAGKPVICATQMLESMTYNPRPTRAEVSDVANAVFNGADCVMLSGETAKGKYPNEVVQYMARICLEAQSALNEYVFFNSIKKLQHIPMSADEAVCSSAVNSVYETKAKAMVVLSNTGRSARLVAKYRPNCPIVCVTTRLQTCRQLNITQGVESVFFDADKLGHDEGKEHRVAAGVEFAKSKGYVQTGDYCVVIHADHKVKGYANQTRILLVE
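Purified LmPK (0.1 nM) with 0.5 mM PEP and 0.1 mM ADP in imidazole buffer pH 7.2 with MgCl2/KCl, 1 h at room temperature. ATP formed was read by luciferase luminescence and normalized to no-enzyme and uninhibited controls.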
Sm TGR inh: blocks Schistosoma mansoni thioredoxin glutathione reductase. Q962Y6. purified TGR, DTNB reduction, TNB absorbance 405 nm. Potency, µM (doses to about 114 µM), without a hit: at the top dose activity change, negative = inhibition, actives largely listed as inhibitors. 360,000 compounds, 3% hits. AID 485364; active = well fitted curve in the direction sought with a large enough effect; inconclusive = small, poorly fitted or top-dose-only effect, or another doubt; inactive = no such curve, though single readings can be large; an effect the other way counts as inactive or inconclusive; note: potency is the fitted concentration of half-maximal effect; % is set by controls: 0 for no effect and ±100 for the full control effect; nearly all actives have a fitted effect of over 60% in size
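TGR 20 nM + NADPH 100 uM (dispensed conc.), cpd preinc 15 min RT; start with NADPH (500 uM addition) then DTNB (15 mM addition). Kinetic TNB absorbance, 405 nm filter. Four-parameter Hill fit across titration.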
Flu NS1 inh: validation of influenza NS1 protein function inhibitors; shares compounds with NS1 inh; influenza NS1 function cell assay, 15-point titration; activity change, negative = inhibition, % at 32.9 µM; 1,400 tested, under 10 active; AID 492980; note: 0% is about no effect
PR8 titer: influenza virus titer reduction, NS1 project | MDCK infected influenza A/PR/8/34, virus titer TCID50; stronger effect = lower value | 95 compounds, 30% hits | shares compounds with NS1 inh | virus titer (log TCID50), log10 TCID50 at 5 µM; call rule not given here
Starred values were filed as active, the others as inactive; [ ] = remark or other dose. Only some compounds are listed: those with a hit (about 3.3% of all), similar ones and a draw of the others. Unless noted, calls come from the whole dose curve.

What do the screens show for `COc1cccc(CNC(=O)CCc2c(C)nc3c(c2C)c(=O)n(C)c(=O)n3C)c1`?
Tb PYK inh: 2%; Sm TGR inh: -5%

What do the screens show for `O=[N+]([O-])c1ccc(NN=Cc2ccc(O)cc2O)nc1`?
Tb PYK inh: -2%; RE007 growth inh: 4%

How did CC(OC(=O)/C=C/c1cccs1)C(=O)NC1CCCCC1C (configuration not stated) do in these assays?
Tb PYK inh: 0%; RE007 growth inh: -9%; NS1 inh: 23%; SARS PLP yeast: inconclusive; LmPK inhibitor: -12%; Sm TGR inh: inconclusive

What do the screens show for `c1ccc(C(c2nnnn2Cc2ccco2)N2CCN(c3nc4ccccc4s3)CC2)cc1` (configuration not stated)?
Tb PYK inh: 1%; RE007 growth inh: 19%; NS1 inh: 13µM*; SARS PLP yeast: 13%; LmPK inhibitor: 7%; Sm TGR inh: -17%; Flu NS1 inh: -19

What do the screens show for `O=C(CCn1c(=O)c2ccccc2n(Cc2cccc([N+](=O)[O-])c2)c1=O)N1CCc2ccccc2C1`?
Tb PYK inh: 4%; RE007 growth inh: 17%; NS1 inh: 5µM*; SARS PLP yeast: -2%; LmPK inhibitor: 3%; Sm TGR inh: -4%; Flu NS1 inh: 9

How did O=C(/C=C/c1ccccc1)OCc1ccccc1 do in these assays?
Tb PYK inh: 6%

What do the screens show for `COC(=O)c1cc(NC(=O)C2(S(=O)(=O)c3ccc(Cl)cc3)CC2)cc(C(=O)OC)c1`?
Tb PYK inh: 3%; RE007 growth inh: 1%; NS1 inh: 11µM*; SARS PLP yeast: 7%; LmPK inhibitor: 5%; Sm TGR inh: 0%; Flu NS1 inh: 3

What do the screens show for `CCc1nn(CC(=O)NCc2ccc(OC)cc2OC)c(=O)c2cc3c(OC)cccc3n12`?
Tb PYK inh: 2%; Sm TGR inh: 1%

How did C[N@+]1(CCC(=O)c2ccccc2)CC[C@H]2CC[C@H](C2)C1 do in these assays?
NS1 inh: 0%

Results for Cc1ccc(S(=O)(=O)c2c(Nc3ccc(C)c(C)c3)sc(C(=O)c3ccc4c(c3)OCO4)c2N)cc1 ?
Tb PYK inh: -6%; Sm TGR inh: -9%

What do the screens show for `CO[C@@]1(NC(=O)CSC(F)F)C(=O)N2C(C(=O)O)=C(CSc3nnnn3CCO)CO[C@@H]21`?
Tb PYK inh: -9%

How did Cc1ccc(-n2c(O)c(/C=N/Nc3ccc(S(=O)(=O)N4CCOCC4)cc3[N+](=O)[O-])c3ccccc3c2=O)c(C)c1 do in these assays?
Tb PYK inh: -21%; RE007 growth inh: -18%; NS1 inh: 2.5µM*; SARS PLP yeast: -9%; LmPK inhibitor: -29%; Sm TGR inh: -4%; Flu NS1 inh: 34

Results for CCc1ccc(-n2nc(C)c3c(C)cc(=O)n(CC(=O)NCc4ccc(C)cc4)c32)cc1 ?
Tb PYK inh: -3%; Sm TGR inh: -5%

Results for O[C@@H](C1=C/C(=C\c2ccncc2)c2ccccc21)c1ccncc1 ?
NS1 inh: -9%

How did O=C(Cc1cc(=O)[nH][nH]1)N/N=C/c1c(Cl)cccc1Cl do in these assays?
Tb PYK inh: -5%; RE007 growth inh: 4%; NS1 inh: 10µM*; SARS PLP yeast: 17%; LmPK inhibitor: 2%; Sm TGR inh: 3%; Flu NS1 inh: inconclusive

How did CN(C)/C=C/C(=O)c1nnn(C2CCCCC2)c1NC1CCCCC1 do in these assays?
Tb PYK inh: -1%; RE007 growth inh: 0%; NS1 inh: 7.9µM*; SARS PLP yeast: 0%; LmPK inhibitor: 3%; Sm TGR inh: -21%; Flu NS1 inh: inconclusive

How did Cc1ccc(-n2nc(C)c3c2OC(N)=C(C#N)C3c2ccoc2)cc1 (configuration not stated) do in these assays?
Tb PYK inh: -3%; RE007 growth inh: -9%; NS1 inh: 2.5µM*; SARS PLP yeast: 5%; LmPK inhibitor: 15%; Sm TGR inh: inconclusive; Flu NS1 inh: 7

How did Cc1cc(-c2ccc(NC(=O)[C@@H]3CCCC[C@@H]3C(=O)O)c(C)c2)ccc1NC(=O)[C@@H]1CCCC[C@@H]1C(=O)O do in these assays?
Tb PYK inh: 3%; RE007 growth inh: 2%; NS1 inh: 4µM*; SARS PLP yeast: 1%; LmPK inhibitor: 0%; Flu NS1 inh: inconclusive

What do the screens show for `O=C(N/N=C/c1ccc(N2CCOCC2)s1)c1ccc(NS(=O)(=O)c2cccs2)cc1`?
Tb PYK inh: -7%; RE007 growth inh: 3%; NS1 inh: 10µM*; SARS PLP yeast: 0%; LmPK inhibitor: 1%; Sm TGR inh: inconclusive; Flu NS1 inh: 36

What do the screens show for `COc1ccc(-c2noc(CCC(=O)O)n2)cc1`?
Tb PYK inh: 4%; RE007 growth inh: -11%; NS1 inh: 3.5µM*; SARS PLP yeast: inconclusive; LmPK inhibitor: 5%; Sm TGR inh: 0%; Flu NS1 inh: -30

How did COc1ccc(CCNC(=O)c2cnc3ccc(C)cn3c2=O)cc1 do in these assays?
Tb PYK inh: 4%; Sm TGR inh: 8%

What do the screens show for `O=C(O)/C=C\C(=O)Nc1ncn[nH]1`?
NS1 inh: 1%

How did COc1ccc(-c2cc(-c3n[nH]c(=S)n3-c3cc(OC)ccc3OC)[nH]n2)cc1 do in these assays?
Tb PYK inh: inconclusive; RE007 growth inh: 23%; NS1 inh: -4%; SARS PLP yeast: -7%; LmPK inhibitor: inconclusive; Sm TGR inh: -19%

Results for COC(=O)c1ccc2c(c1)C(=O)/C(=C/c1ccc(C)cc1)O2 ?
Tb PYK inh: 3%; RE007 growth inh: 4%; NS1 inh: 10µM*; SARS PLP yeast: inconclusive; LmPK inhibitor: 3%; Sm TGR inh: 4%; Flu NS1 inh: 9

What do the screens show for `CCC(Cc1c(I)cc(I)c(O)c1I)C(=O)O` (configuration not stated)?
Tb PYK inh: -19%

Screening results as filed in PubChem.
